Screening results from PubChem.
PAD4 FP inh – blocks human protein arginine deiminase 4; inhibition, % at 6.36 µM; recombinant PAD4, RCA probe fluorescence polarization; Q9UM07; AID 485272; 330,000 compounds, 0.41% hits;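 active = percent inhibition above a cutoff equal to the mean of all tested compounds plus 3 SD, cut at about 15% in these data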;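 also: 0% = PAD4 with RCA probe and DMSO and 100% = probe without PAD4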
PME-1 primary – blocks human protein phosphatase methylesterase 1 | Q9Y570 | recombinant PME-1, FP-Rh probe fluorescence polarization | inhibition, % at 5.9 µM | 320,000 compounds, 0.53% hits | AID 2130;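 active = inhibition above the campaign mean of all compounds plus 3 SD, cut at about 26% in these data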;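 also: competitive labeling of PME-1 active site by serine hydrolase directed probe; 0% = PME-1 with DMSO and 100% = wells lacking PME-1 enzyme; inhibitors block probe labeling so polarization falls and inhibition rises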
Target sequence (Q9Y570 whole entry, looked up): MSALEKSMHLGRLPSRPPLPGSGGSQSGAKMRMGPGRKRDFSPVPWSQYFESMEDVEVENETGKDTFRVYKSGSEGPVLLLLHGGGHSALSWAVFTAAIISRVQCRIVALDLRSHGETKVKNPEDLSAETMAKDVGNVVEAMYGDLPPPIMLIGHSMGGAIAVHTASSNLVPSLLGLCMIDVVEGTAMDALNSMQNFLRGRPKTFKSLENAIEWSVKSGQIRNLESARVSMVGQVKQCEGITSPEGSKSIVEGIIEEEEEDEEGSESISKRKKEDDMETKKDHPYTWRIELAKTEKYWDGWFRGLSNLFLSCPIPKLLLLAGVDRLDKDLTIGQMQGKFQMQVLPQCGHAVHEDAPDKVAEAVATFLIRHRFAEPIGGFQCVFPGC
Fam108B counter – blocks mouse Fam108B hydrolase in RBBP9 counter-screen. recombinant Fam108B, FP-Rh probe fluorescence polarization. inhibition, % at 9.51 µM. 300,000 compounds, 0.33% hits;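 active = inhibition above the screen mean inhibition plus 3 SD, computed separately per campaign, cut at about 18% in these data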;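 also: inhibitors lower polarization as less probe binds the enzyme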
LYPLA2 inh – blocks human lysophospholipase 2, a PME1 counter-screen; recombinant LYPLA2, FP-Rh probe fluorescence polarization; 320,000 compounds, 0.38% hits; inhibition, % at 5.9 µM; O95372;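 active = inhibition above the screen-wide mean plus 3 SD, limit set per campaign, cut at about 26% in these data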;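 also: 0% = LYPLA2 with DMSO and 100% = wells lacking LYPLA2 enzyme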
GSTO1 inh – GSTO1 inhibition, counter-screen for RBBP9 inhibitors. AID 1974. P78417. inhibition, % at 5.96 µM. 300,000 compounds, 1.1% hits. recombinant GSTO1, activity-based probe fluorescence polarization;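 active = inhibition above the campaign mean inhibition plus 3 SD, cut at about 35% in these data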;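 also: 0% = GSTO1-1 with DMSO and 100% = wells lacking GSTO1-1 enzyme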
Target sequence (P78417 whole entry, looked up): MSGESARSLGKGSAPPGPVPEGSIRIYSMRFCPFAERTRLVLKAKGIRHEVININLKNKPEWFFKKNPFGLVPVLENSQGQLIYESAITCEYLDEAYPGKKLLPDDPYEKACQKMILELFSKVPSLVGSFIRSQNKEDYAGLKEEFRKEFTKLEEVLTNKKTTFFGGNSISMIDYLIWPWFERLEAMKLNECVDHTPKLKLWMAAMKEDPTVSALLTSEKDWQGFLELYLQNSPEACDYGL
LYPLA1 counter – blocks human lysophospholipase 1, a PME1 counter-screen | O75608 | recombinant LYPLA1, FP-Rh probe fluorescence polarization | inhibition, % at 5.9 µM | 320,000 compounds, 0.16% hits | AID 2174;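 active = inhibition above the mean of all tested compounds plus 3 SD, set per campaign, cut at about 14% in these data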;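 also: inhibitors block serine hydrolase probe labeling of LYPLA1 so polarization falls; 0% = enzyme with DMSO and 100% = wells lacking LYPLA1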
Numbers without * were called inactive; x = no result shown. Shown are actives, neighbours in structure and some others; about 1.8% of the full set was active somewhere.

SMILES	PAD4 FP inh	PME-1 primary	Fam108B counter	LYPLA2 inh	GSTO1 inh	LYPLA1 counter
Oc1cccc(/C=N/Nc2cc(N3CCCC3)nc(N3CCCC3)n2)c1	-9.7	30.8*	7.8	5.3	35.6*	-6.6
CCC(C)N(CC(=O)Nc1cccc(C)c1C)C(=O)CCl (stereo not drawn)	0.7	-4.3	2.5	5.2	51.9*	-2.4
Cn1cccc1C(=O)NC1CCCCC1	2.1	-7.5	-5.1	-2.0	-2.5	-1.4
COc1ccc2nc(SCC(=O)Nc3ccc4c(c3)OCCO4)[nH]c2c1	-0.4	4.5	3.2	-1.2	8.0	-2.4
Cc1ccc(OCc2cc(C(=O)N(CCO)Cc3cccs3)no2)cc1C	-3.0	5.5	-1.1	-1.4	-2.6	-1.9
Cn1cnnc1SC/C(O)=C(\C#N)c1nc2ccccc2[nH]1	-0.3	8.2	0.2	2.3	2.8	1.1
COc1ccc(-c2cc(-c3ccc(C)cc3)n[nH]2)c(O)c1	-0.3	47.3*	5.4	-6.1	-3.0	-8.4
Cc1c(CCO)c(=O)n(-c2ccccc2)n1S(=O)(=O)c1c(Cl)cc(Cl)cc1Cl	-4.5	21.8	-1.3	1.7	36.6*	5.0
CCc1ccc2oc(=O)cc(CN3CCCCC3)c2c1	-3.1	-1.4	-0.7	-6.2	2.6	0.1
Cc1ccccc1NC(=S)N=Nc1c(O)n(C)c2ccc(S(=O)(=O)N3CCOCC3)cc12	-5.6	5.6	11.5	5.9	36.3*	-2.2
O=C(N/N=C/c1c[nH]c2ccccc12)C1CC1(c1ccccc1)c1ccccc1 (stereo not drawn)	3.0	30.7*	12.4	6.3	-1.0	1.4
COc1ccc(OC)c(C=NNC(=O)c2ccc(NS(=O)(=O)c3cccs3)cc2)c1	-1.1	x	x	x	x	x
N#CCc1cnc2ccccc2n1	-1.4	22.4	10.1	4.4	35.7*	3.4
O=c1cc(-c2ccc(Cl)cc2)oc(=O)[nH]1	4.7	-7.4	3.1	-1.2	-2.0	-1.7
COC(=O)C(COC(=O)c1c(F)cccc1F)NC(=O)c1c(F)cccc1F (stereo not drawn)	-1.8	1.2	3.7	4.6	-2.0	6.4
N#Cc1c(NC(=O)CSc2nc(N)cc(=O)[nH]2)sc2c1CCCCCC2	2.0	2.2	-0.4	20.2	5.4	5.7
COC(=O)c1ccccc1C(=O)c1ccc2c(c1)NC(=O)CO2	-0.4	39.4*	2.9	4.8	-5.1	2.3
CC1(C)Cc2c(sc3nc(SCC(=O)O)[nH]c(=O)c23)CO1	3.2	1.2	-1.3	-1.0	36.5*	0.7
CCOc1ccc(NCCC(O)c2ccc(F)cc2)cc1 (stereo not drawn)	-2.9	3.3	2.5	4.2	-2.3	3.5
c1ccc(-c2ccc(C3CCCN3)cc2)cc1 (stereo not drawn)	-0.5	33.2*	-1.2	-8.1	4.9	-1.8
O=C(Nc1c(-c2ccccc2)nc2ccccn12)c1cccc(F)c1	1.5	-1.2	-4.1	-6.6	-3.2	0.2
N#CCC(=O)Nc1ccc(C(=O)OCC(=O)Nc2ccccc2Sc2ccccc2)cc1	-2.3	34.2*	5.8	2.1	-35.0	-13.4
COc1ccc(N2CCN(C3CCCN(C(=O)c4cccc(C)n4)C3)CC2)cc1 (stereo not drawn)	-3.5	2.0	1.2	4.0	0.8	-1.0
CNc1c(NS(=O)(=O)c2ccc3c(c2)CCCC3)c(=O)oc2ccccc12	0.0	-4.2	-1.4	-1.4	1.1	2.8
CCC(C)c1ccc(S(=O)(=O)N2CCN(C(=O)COc3ccc4c(C)cc(=O)oc4c3)CC2)cc1 (stereo not drawn)	-0.9	37.8*	-9.8	0.5	-6.3	-9.6
SMILES	PAD4 FP inh	PME-1 primary	Fam108B counter	LYPLA2 inh	GSTO1 inh	LYPLA1 counter
O=C(CCCCn1c(=O)c2ccccc2n(Cc2ccccc2)c1=O)NC1CCN(Cc2ccccc2)CC1	-2.6	-8.2	1.2	-2.9	2.7	-0.8
Cc1ccccc1NC(=O)Cn1c([N+](=O)[O-])cnc1C	3.6	-2.1	6.3	18.3	8.2	3.6
O=S(=O)(Nc1ccc(-n2cnnn2)cc1)c1ccc(Cl)s1	2.5	x	x	x	x	x
Cc1ccc(NC(=O)COC(=O)c2cccc3c2C(=O)c2ccccc2C3=O)c(C)c1	5.1	85.5*	5.3	-1.2	2.5	-2.5
O=C(NCc1cccnc1)NC1(C(F)(F)F)Oc2ccc(Cl)cc2O1 (stereo not drawn)	-5.9	5.1	-0.9	-3.5	27.0	-0.1
NC(=O)N=Nc1c(O)[nH]c2ccc([N+](=O)[O-])cc12	6.4	8.5	0.2	-0.7	-1.4	0.2
COc1ccc(NC(=O)CSc2nc(C)c3c(c2C#N)CCCC3)cc1	-1.6	2.2	-0.1	12.9	-1.1	2.7
CC/C(=N/Nc1ccc(Cl)cc1)c1cnnc(SC)n1	-1.6	1.9	1.1	3.8	50.5*	0.5
O=C(O)CC/C(=C\c1ccc(N2CCCC2)c([N+](=O)[O-])c1)c1nc2ccccc2s1	-1.6	40.4*	-1.6	7.0	-11.8	8.8
C=CCN1C=C2C(=O)C(C)(OC(=O)C3CCCC3)C(=O)C(c3ccccc3)=C2C=C1CCCC(=O)OC (stereo not drawn)	-16.6	-1.7	0.3	-1.7	26.7	1.7
CCCc1cc(NC(=O)CCl)n(-c2ccccc2)n1	1.5	2.9	1.4	-2.0	100.9*	-0.7
CN1CCN(C(=O)C2=C[C@H](c3ccc4c(c3)OCO4)C[C@H](OCCCCO)O2)CC1	1.1	3.6	-1.6	1.6	0.5	2.2
Cn1cc(/C=C(\C#N)C(=O)Nc2ccccc2O)c2ccccc21	-6.5	19.5	7.0	-4.0	-23.4	-18.6
CC1=C(C(=O)OCc2ccccc2)C(/C=C/c2ccccc2)NC(=S)N1 (stereo not drawn)	-0.6	-8.9	-6.1	49.0*	-6.8	-9.0
CN(C)c1ccc(N=Nc2ccc(S(=O)(=O)O)cc2)c2ccccc12	-11.7	10.7	7.7	-3.4	36.9*	0.9
C/C(CCCO)=N/Nc1ccc([N+](=O)[O-])cc1[N+](=O)[O-]	-10.2	0.9	-5.2	12.9	7.3	2.5
Cc1ccc(C(C)(C)NC(=O)C2CCC(=O)N(CC3CCCCC3)C2)cc1 (stereo not drawn)	-5.4	4.3	-1.1	6.8	9.0	2.8
COc1ccccc1C1Nc2cccc3cccc(c23)N1	-9.0	8.0	2.0	-3.6	49.9*	-6.0
O=C(N/N=C/c1c[nH]c2ccccc12)c1cc(-c2cccc3ccccc23)n[nH]1	-3.5	27.9*	2.9	-8.7	-21.2	-10.8
Cc1cc(NC(=O)CSc2nc3ccccc3c(=O)n2C2CCCC2)no1	2.0	26.8*	1.1	-2.5	12.8	-2.6
C=CCn1c(=O)c2ccccc2n2c(SCC(=O)c3ccccc3)nnc12	-3.4	1.9	-2.6	-0.6	35.9*	-1.7
O=C(NCCCO)Nc1ccc2nc(-c3ccco3)c(-c3ccco3)nc2c1	7.3	9.3	52.3*	3.7	65.6*	-8.4
Cc1ccc(NC2=C(NC(=O)c3ccccc3)C(=O)c3ccccc3C2=O)cc1Cl	2.8	10.1	7.6	2.9	61.8*	0.6
